Calls of active or inactive are those of the source. The calls were made as follows: active = hit-call score of the fitted dose curve at least 0.9, where 1 is the maximum; inactive = score below 0.9.
assay: ATG_GRE_CIS: Attagene CIS-FACTORIAL HepG2 Assay for human Glucocorticoid Response Elements (GRE) (AID 2282947); conditions: HepG2 GRE cis-reporter, Attagene multiplex mRNA; actives raise or lower the signal
Protocol: ATG_CIS is a cell-based, multiplexed-readout assay that uses HepG2, a human liver cell line, with measurements taken at 24 hours after chemical dosing in a 24-well plate.ATG_GRE_CIS is one of 52 assay component(s) measured or calculated from the ATG_CIS assay. It is designed to make measurements of mRNA induction, a form of inducible reporter, as detected with fluorescence intensity signals by Reverse transcription polymerase chain reaction (RT-PCR) and Capillary electrophoresis technology.Data from the assay component ATG_GRE_CIS was analyzed into 1 assay endpoint. This assay endpoint, ATG_GRE_CIS, was analyzed with bidirectional fitting relative to DMSO as the negative control and baseline of activity. Using a type of inducible reporter, measures of mRNA for gain or loss-of-signal activity can be used to understand the reporter gene at the transcription factor-level as they relate to the gene NR3C1. Furthermore, this assay endpoint can be referred to as a primary readout, because this assay has produced multiple assay endpoints where this one serves a reporter gene function. To generalize the intended target to other relatable targets, this assay endpoint is annotated to the nuclear receptor intended target family, where the subfamily is steroidal.
Human liver HepG2 cells are transiently transfected with multiple reporter transcription units (MRTUs) in 6-well plates using FuGene 6 reagent (Roche; 3 ml FuGene/1 mg DNA). The MRTU constructs are regulated by a cis-regulating element (promoter). […] A major difference between the CIS and TRANS system is that in CIS activities of endogenous TFs are measured, whereas the TRANS assay evaluates changes in activities of exogenous, chimeric NR-Gal4 proteins. […] At the end of 24 hour incubation, total RNA was isolated using TriZol reagent (Invitrogen). The isolated RNA is then reverse-transcribed using oligo(dT) primer and Mo-MLV reverse transcriptase (Invitrogen) with DNAse I (Ambion) treatment for 30 min. The one-tenth of the produced cDNA was amplified by PCR using Taq DNA polymerase (Invitrogen) and two reporter sequence-specific primers. The PCR products were fluorescently labeled by primer extension with 6-arboxyfluorescein (6-FAM) 5'-labeled reporter sequence-specific primer (2 min at 95 C, 20 s at 68 C and 10 min at 72 C) and these products were digested with 5U of HpaI (New England Biolabs) for 2h at 37 C. The fragments were purified using Qiaquick PCR columns (Qiagen), analyzed on an ABI 3130xL genetic analyzer (Applied Biosystems) with peak positions identified by using a set of X-rhodamine (ROX)-labeled MapMarker1000 molecular weight standards (BioVentures). The raw capillary electrophoresis data was processed using Attagraph software (Attagene).

outcome, inactive:
CC(=O)[O][Al][O]C(C)=O
CC(C)CCCCCCCOC(=O)c1ccc(C(=O)OCCCCCCCC(C)C)c(C(=O)OCCCCCCCC(C)C)c1
COc1ccnc(CS(=O)c2nc3cc(OC(F)F)ccc3[nH]2)c1OC (stereo not given)
O=C=NC1CCC(CC2CCC(N=C=O)CC2)CC1 (stereo not given)
O=C(O)C[C@H](O)C[C@H](O)/C=C/c1c(C2CC2)nc2ccccc2c1-c1ccc(F)cc1
CC(C)(CO)[N+](=O)[O-]
NC(=O)NC1NC(=O)NC1=O (stereo not given)
CC(C)=CCC[C@](C)(O)[C@@H]1CC=C(C)CC1
CC(C)OP(=O)(CP(=O)(OC(C)C)OC(C)C)OC(C)C
CCCc1ccccc1O
COc1ccc(OC)c(OC)c1
Cc1ccc(C=O)cc1
CNC(=O)Oc1ccc2c(c1)[C@]1(C)CCN(C)[C@@H]1N2C
C=C[Si](OCC)(OCC)OCC
CCCCCCOC(=O)CCCCC
CCCCCCCCCCN
CCCCN
CC(C#N)(CCC(=O)O)N=NC(C)(C#N)CCC(=O)O (stereo not given)
COc1cccc(OC)c1
CCCCCCCCCCCCCOS(=O)(=O)O
COc1cc2ncnc(Nc3cccc(Cl)c3)c2cc1OC
CC(C)=CCCC(C)CC=O (stereo not given)
CC(C)(C)c1n[nH]c(=S)n(N)c1=O
COc1ccc(O)cc1
CCCCCCCCCCCCSC
COc1cc(C=O)ccc1OC(=O)C(C)C
Cc1ccc(C(C)C)cc1O
N#Cc1ccc(CC(=NNC(=O)Nc2ccc(OC(F)(F)F)cc2)c2cccc(C(F)(F)F)c2)cc1
COC(C(=O)O)c1ccccc1 (stereo not given)
CCCCCCCCCCCCCCCC(=O)O
COc1ccc(Cl)cc1C
CC(=O)Nc1ccc(CC(=O)O)cc1
CCCCCCCCCCC(CO)CCCCCCCC (stereo not given)
CC(C)C1CCC(O)CC1 (stereo not given)
O=C(O)CN(CCN(CC(=O)O)CC(=O)O)CCN(CC(=O)O)CC(=O)O
O=Cc1ccc(Cl)c([N+](=O)[O-])c1
CC1=CCC2C(C1)C2(C)C (stereo not given)
O=C(O)c1cccc(C(F)(F)F)c1
C=C(C)C(=O)O

AC50, active:
O=C1c2ccccc2C(=O)N1SC1CCCCC1 169 µM
